Inconclusive results are not listed. Active and inactive are the calls of the source. Unless noted, calls follow the shape of the dose curve; as a rule, active = well fitted curve in the direction sought with a large enough effect; inconclusive = small, poorly fitted or top-dose-only effect, or another doubt; inactive = no such curve, though single readings can be large; an effect the other way counts as inactive or inconclusive.
What was measured:
[1] = target: Lysosomal acid glucosylceramidase (Homo sapiens) (UniProt P04062); experiment: Glucocerebrosidase-p2 (AID 348; in the data active = potency below about 10 µM; also: potency is read from the fitted curve at half-maximal effect); details: purified GBA, blue fluorogenic substrate, 40 min
Chain of Lysosomal acid glucosylceramidase (Homo sapiens) (P04062 whole entry, looked up): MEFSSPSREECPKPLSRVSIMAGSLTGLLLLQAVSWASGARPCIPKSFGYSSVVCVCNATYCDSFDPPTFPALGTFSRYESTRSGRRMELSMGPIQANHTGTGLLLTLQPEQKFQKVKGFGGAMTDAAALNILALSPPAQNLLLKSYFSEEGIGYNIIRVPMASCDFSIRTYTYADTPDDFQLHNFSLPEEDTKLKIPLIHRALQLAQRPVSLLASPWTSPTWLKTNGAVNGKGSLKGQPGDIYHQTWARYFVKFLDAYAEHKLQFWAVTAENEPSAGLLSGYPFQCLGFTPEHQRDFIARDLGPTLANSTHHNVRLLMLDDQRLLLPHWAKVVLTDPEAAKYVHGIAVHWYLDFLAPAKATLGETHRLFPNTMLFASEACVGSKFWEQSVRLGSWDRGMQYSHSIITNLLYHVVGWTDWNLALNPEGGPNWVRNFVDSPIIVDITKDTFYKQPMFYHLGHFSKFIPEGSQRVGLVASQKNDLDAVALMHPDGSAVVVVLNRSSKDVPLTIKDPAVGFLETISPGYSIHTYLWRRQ
Procedure, shortened: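 Normal human glucocerebrosidase (0.2 nM) with blue fluorogenic substrate (80 uM final) in citrate/phosphate pH 5.9 with 10mM sodium taurocholate, 0.01% tween-20; 40 min RT, NaOH/glycine stop; fluorescence Ex 365/Em 440; AC50 from a titration from 0.6 nM upwards.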

[2] = AP1 Signaling Pathway (AID 357; active = well fitted curve in either direction with a large enough effect, not every such curve was filed as active;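 also: ME-180 reporter cells stimulated with EGF at its EC50 level; % is scaled to controls: 0 for no effect and ±100 for the full control effect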); details: ME-180 AP-1-bla reporter, EGF-induced, beta-lactamase ratio, 5 h; at 7.69 µM (top of the series) unless noted
Procedure, shortened: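 Titration-series screen for positive or negative modulators of EC50 EGF-induced signaling in ME-180 cells carrying an AP-1-driven beta-lactamase reporter. After 5 hours at 37 degrees Celsius, CCF4 460nm/530nm emission ratio gave %Activity; AC50 values derived.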

[3] = target: Cytochrome P450 1A2 (Homo sapiens) (UniProt P05177); experiment: p450-cyp1a2 (AID 410; calls by dose curve; also: potency is read from the fitted curve at half-maximal effect); details: recombinant CYP1A2, luciferin-ME demethylation, luminescence; series mostly up to 57 µM
Chain of Cytochrome P450 1A2 (Homo sapiens) (P05177 whole entry, looked up): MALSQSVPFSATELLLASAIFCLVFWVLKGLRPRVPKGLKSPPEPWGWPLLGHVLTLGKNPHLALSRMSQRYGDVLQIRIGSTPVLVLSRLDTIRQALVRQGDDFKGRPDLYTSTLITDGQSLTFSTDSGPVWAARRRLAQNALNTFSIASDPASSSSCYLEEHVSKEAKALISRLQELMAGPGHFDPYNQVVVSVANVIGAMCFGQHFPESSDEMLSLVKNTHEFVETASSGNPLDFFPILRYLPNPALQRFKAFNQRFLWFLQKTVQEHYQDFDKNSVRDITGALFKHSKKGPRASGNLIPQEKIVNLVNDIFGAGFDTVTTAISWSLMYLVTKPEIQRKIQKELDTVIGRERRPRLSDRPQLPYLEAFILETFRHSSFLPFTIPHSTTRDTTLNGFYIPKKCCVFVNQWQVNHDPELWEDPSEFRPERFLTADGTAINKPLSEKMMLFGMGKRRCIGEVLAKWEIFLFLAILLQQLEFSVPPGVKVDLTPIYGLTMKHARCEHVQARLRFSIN
Procedure, shortened: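 20nM CYP1A2, 100uM Luciferin-ME (=Km), 100mM KPO4; cpd 10 min RT; +NADPH regen, 60 min RT; stop/detect 20 min; luminescence. Normalized to furafylline 57 uM = full inhibition.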

[4] = NFAT Signaling Pathway (AID 444; active = well fitted curve in either direction with a large enough effect, not every such curve was filed as active;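 also: carbachol stimulus at about its EC50 of 1 µM final; % is scaled to controls: 0 for no effect and ±100 for the full control effect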); details: Jurkat NFAT-bla M1, carbachol, beta-lactamase ratio, 5 h; at 7.69 µM (top of the series) unless noted
Procedure, shortened: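 Jurkat cells carrying an NFAT-driven β-lactamase reporter and co-transfected muscarinic M1 receptor were treated with compound plus carbachol (1 uM final, an EC50 level) for 5 h at 37 °C. CCF4 loading followed for 1 h at RT; 460/530 nm ratio gave %activity.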

[5] = Stat Signaling Pathway (AID 446; active = well fitted curve in either direction with a large enough effect, not every such curve was filed as active;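 also: ME-180 cervical cancer cells given 40 pM IL-6 alongside compound; SIE-controlled beta-lactamase reporter measured as 460/530 nm FRET emission ratio; % is scaled to controls: 0 for no effect and ±100 for the full control effect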); details: ME-180 (cervical carcinoma) SIE beta-lactamase reporter, IL-6 stimulated, 5 h; at 7.69 µM (top of the series) unless noted
Procedure, shortened: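 Compound effects on IL-6-induced STAT reporter activity were measured in ME-180 cells. After overnight culture, cells were co-treated with 40 pM IL-6 for 5 hrs before beta-lactamase substrate loading at room temperature.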

[6] = target: Glucocorticoid receptor (Homo sapiens) (UniProt P04150); experiment: GR-GFP Redistribution (AID 450;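 active = compounds whose dose series gives a full or clear partial fitted curve of increased nuclear translocation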; also: potency is read from the fitted curve at half-maximal effect); details: U2OS GR-GFP nuclear translocation, laser cytometry, 2 h
Chain of Glucocorticoid receptor (Homo sapiens) (P04150 whole entry, looked up, the tested form may be a part): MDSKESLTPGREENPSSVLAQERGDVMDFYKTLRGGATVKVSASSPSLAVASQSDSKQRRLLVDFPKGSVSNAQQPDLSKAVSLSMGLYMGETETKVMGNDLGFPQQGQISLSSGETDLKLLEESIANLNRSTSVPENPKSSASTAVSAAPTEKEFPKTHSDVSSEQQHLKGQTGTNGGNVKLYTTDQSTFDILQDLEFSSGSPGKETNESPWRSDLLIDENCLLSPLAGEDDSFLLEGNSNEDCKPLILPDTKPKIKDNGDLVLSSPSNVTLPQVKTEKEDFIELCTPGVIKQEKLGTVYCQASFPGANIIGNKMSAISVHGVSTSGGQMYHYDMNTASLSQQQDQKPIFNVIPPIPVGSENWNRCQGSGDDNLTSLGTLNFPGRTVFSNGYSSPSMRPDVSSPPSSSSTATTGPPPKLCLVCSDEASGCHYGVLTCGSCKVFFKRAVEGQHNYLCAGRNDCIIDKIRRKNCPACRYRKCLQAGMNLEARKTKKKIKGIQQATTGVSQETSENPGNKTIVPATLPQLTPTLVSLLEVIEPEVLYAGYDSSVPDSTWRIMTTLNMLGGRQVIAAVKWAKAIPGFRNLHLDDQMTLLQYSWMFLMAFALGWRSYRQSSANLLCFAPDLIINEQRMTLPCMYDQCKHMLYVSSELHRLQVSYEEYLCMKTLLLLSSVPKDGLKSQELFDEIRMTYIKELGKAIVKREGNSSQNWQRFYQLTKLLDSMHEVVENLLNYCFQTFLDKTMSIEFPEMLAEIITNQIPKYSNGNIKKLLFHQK

[7] = target: Glucocorticoid receptor (Homo sapiens) (UniProt P04150); experiment: GR-EFC Redistribution (AID 451; calls by dose curve; also: potency is read from the fitted curve at half-maximal effect); details: CHO-K1 GR-EFC translocation, beta-gal luminescence, 2 h
Procedure, shortened: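 CHO-K1 cells stably expressing nuclear-localized β-gal enzyme acceptor and GR fused C-terminally to the enzyme donor fragment; ligand-driven nuclear translocation restores β-gal by complementation. Compounds titrated up to 46 uM final, 2 h at 37 °C; luminescence read.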

[8] = target: Mitogen-activated protein kinase 10 (Mus musculus) (UniProt Q61831); experiment: JNK3 AlphaScreen Assay (AID 530; active = well fitted curve in either direction with a large enough effect, not every such curve was filed as active;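 also: kinase came from lysate of stimulated human HepG2 cells; signal reports phosphorylation of biotinylated GST-cJun 1-79 at Ser73 with 10 µM ATP; % is scaled to controls: 0 for no effect and ±100 for the full control effect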); details: JNK3 lysate, c-Jun phosphorylation; series mostly up to 57.1 µM
Procedure, shortened: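 Biotinylated GST-cJun(1-79) served as substrate for JNK3 in HepG2 lysates stimulated with IL-1beta and TNF-alpha. ATP was 10 uM final, pH 7.6. Ser73 phosphorylation was quantified by AlphaScreen (680 nm excitation).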

[9] = target: 3',5'-cyclic-AMP phosphodiesterase 4B (Homo sapiens) (UniProt Q07343); experiment: qHTS Assay for Inhibitors of PDE-IV (AID 607; active = well fitted activation curve with a large enough effect in the main read-out, with a control signal flat, not every such curve was filed as active; also: % of control where 0% means no effect); details: HEK293 ACTOne CNG channel cells, membrane potential fluorescence; series mostly up to 22.9 µM
Chain of 3',5'-cyclic-AMP phosphodiesterase 4B (Homo sapiens) (Q07343 whole entry, looked up): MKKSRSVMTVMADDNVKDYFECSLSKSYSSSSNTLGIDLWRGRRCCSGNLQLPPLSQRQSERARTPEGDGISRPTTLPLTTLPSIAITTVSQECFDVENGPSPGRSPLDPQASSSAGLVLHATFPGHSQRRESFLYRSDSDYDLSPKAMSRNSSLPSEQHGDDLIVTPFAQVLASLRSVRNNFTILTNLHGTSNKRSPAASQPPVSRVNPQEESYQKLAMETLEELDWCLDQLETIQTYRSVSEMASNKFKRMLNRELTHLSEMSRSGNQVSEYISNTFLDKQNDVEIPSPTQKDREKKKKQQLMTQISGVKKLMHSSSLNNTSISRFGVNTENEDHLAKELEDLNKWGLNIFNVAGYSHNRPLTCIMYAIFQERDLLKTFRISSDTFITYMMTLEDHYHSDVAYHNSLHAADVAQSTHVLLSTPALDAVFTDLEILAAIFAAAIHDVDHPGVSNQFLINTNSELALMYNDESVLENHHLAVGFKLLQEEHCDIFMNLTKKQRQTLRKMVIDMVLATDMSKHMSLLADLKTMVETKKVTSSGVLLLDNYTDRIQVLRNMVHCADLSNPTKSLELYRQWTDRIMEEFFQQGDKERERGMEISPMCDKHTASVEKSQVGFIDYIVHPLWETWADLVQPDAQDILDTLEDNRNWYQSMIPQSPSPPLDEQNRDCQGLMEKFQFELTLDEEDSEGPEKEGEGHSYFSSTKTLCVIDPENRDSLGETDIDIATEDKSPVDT
Procedure, shortened: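 ACTOne HEK293 cells carry a modified cAMP-gated CNG channel and express endogenous PDE4; plated 1000 cells/well, compounds up to 22.9 uM final. Membrane-potential dye fluorescence (ex 535/em 590) was read; parental cells received 10 uM forskolin + 100 uM RO 20-1724.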

[10] = target: Cytochrome P450 3A4 (Homo sapiens) (UniProt P08684); experiment: qHTS Assay for Inhibitors and Substrates of Cytochrome P450 3A4 (AID 884); details: recombinant CYP3A4, Luciferin-PPXE luminescence; series mostly up to 57.1 µM; also: potency is read from the fitted curve at half-maximal effect; nearly all actives have a fitted effect of over 50% in size
Chain of Cytochrome P450 3A4 (Homo sapiens) (P08684 whole entry, looked up): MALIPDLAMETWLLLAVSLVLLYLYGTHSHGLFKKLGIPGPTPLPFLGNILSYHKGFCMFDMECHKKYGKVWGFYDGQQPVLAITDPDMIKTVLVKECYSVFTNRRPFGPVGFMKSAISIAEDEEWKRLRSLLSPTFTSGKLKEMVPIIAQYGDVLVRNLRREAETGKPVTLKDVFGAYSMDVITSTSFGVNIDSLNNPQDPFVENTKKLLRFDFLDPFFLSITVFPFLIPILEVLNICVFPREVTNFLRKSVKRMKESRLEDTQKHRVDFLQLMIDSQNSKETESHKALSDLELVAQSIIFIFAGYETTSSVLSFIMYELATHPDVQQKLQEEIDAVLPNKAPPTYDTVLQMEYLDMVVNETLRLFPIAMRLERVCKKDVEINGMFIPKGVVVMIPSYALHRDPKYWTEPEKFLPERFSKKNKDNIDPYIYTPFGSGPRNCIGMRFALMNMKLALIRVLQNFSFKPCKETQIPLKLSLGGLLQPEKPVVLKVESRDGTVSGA
Procedure, shortened: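 Luminescent readout of luciferin produced by CYP3A4 (20 nM) dealkylation of Luciferin-PPXE, 25 uM (its KM). NADPH-driven reaction ran 60 min at RT after 10 min compound preincubation; data scaled to 57 uM ketoconazole as 100% inhibition.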

[11] = target: Cytochrome P450 3A4 (Homo sapiens) (UniProt P08684); experiment: qHTS Assay for Activators of Cytochrome P450 3A4 (AID 885); details: recombinant CYP3A4, Luciferin-PPXE luminescence, 60 min; series mostly up to 57.1 µM; also: nearly all actives have a fitted effect of over 65% in size
Procedure, shortened: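 CYP3A4 activity: Luciferin-PPXE O-dealkylation, 25uM substrate, 200mM KPO4, RT throughout. Read-out is luciferase luminescence; higher values reflect activation.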

[12] = target: Cytochrome P450 2C19 (Homo sapiens) (UniProt P33261); experiment: qHTS Assay for Inhibitors and Substrates of Cytochrome P450 2C19 (AID 899); details: recombinant CYP2C19, luciferin-H EGE luminescence; series mostly up to 57.1 µM; also: potency is read from the fitted curve at half-maximal effect; nearly all actives have a fitted effect of over 60% in size
Chain of Cytochrome P450 2C19 (Homo sapiens) (P33261 whole entry, looked up): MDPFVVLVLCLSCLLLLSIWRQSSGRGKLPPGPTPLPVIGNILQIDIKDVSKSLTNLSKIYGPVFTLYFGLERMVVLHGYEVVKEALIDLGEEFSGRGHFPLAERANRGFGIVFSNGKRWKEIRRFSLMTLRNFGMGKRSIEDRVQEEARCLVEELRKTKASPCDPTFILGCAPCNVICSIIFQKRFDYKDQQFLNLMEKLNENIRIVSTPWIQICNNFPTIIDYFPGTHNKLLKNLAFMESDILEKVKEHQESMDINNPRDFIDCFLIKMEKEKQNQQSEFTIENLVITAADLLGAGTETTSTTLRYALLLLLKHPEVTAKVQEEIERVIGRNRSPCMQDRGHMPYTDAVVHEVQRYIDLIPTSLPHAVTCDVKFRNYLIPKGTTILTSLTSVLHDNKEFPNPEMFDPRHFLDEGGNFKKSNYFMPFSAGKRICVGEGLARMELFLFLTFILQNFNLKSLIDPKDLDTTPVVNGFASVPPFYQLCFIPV
Procedure, shortened: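 In 50mM KPO4, the reaction held 5nM enzyme and KM-level (10uM) Luciferin-H EGE; it ran 60 min at 37C after NADPH regeneration and a 10 min compound preincubation. Luminescence values were scaled to 57uM ketoconazole as complete inhibition.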

[13] = target: Dual specificity protein kinase CLK4 (Homo sapiens) (UniProt Q9HAZ1); experiment: qHTS Assay for Inhibitors of CDC-like Kinase 4 (Kinase-Glo Assay) (AID 1770); details: recombinant Clk4, Kinase-Glo ATP depletion luminescence; series mostly up to 66.7 µM; also: % is scaled to controls: 0 for no effect and ±100 for the full control effect; nearly all actives have a fitted effect of over 65% in size
Chain of Dual specificity protein kinase CLK4 (Homo sapiens) (Q9HAZ1 whole entry, looked up): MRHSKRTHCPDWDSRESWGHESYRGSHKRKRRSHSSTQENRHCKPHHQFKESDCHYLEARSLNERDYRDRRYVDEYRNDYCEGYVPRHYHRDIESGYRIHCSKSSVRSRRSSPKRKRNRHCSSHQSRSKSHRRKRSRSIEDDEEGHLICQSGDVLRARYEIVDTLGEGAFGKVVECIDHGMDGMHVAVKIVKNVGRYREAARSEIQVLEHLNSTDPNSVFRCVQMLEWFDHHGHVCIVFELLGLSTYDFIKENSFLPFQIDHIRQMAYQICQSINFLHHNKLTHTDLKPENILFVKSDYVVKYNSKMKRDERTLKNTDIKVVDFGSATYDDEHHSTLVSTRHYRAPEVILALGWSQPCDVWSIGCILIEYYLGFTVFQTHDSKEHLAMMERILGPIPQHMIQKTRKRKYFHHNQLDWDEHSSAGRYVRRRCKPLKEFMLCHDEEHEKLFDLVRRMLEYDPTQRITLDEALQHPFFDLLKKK
Procedure, shortened: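 Readout: Kinase-Glo luminescence from ATP left after a 4.5 h room-temperature reaction of 25 nM Clk4 with 100 uM RS peptide and 1 uM ATP (final). Buffer: 25 mM Tris pH 7.5, 10 mM MgCl2.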

[14] = target: Dual specificity protein kinase CLK4 (Homo sapiens) (UniProt Q9HAZ1); experiment: qHTS Assay for Inhibitors of CDC-like Kinase 4 (ADP-Glo Assay) (AID 1771); details: recombinant CLK4, ADP-Glo luminescence; series mostly up to 80 µM; also: % is scaled to controls: 0 for no effect and ±100 for the full control effect; nearly all actives have a fitted effect of over 70% in size
Procedure, shortened: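 25 nM Clk4, 100 uM RS peptide, 1 uM ATP (final); 2 mM MgCl2, 0.5 mM EGTA, 2.5 mM DTT, 0.01% Triton X-100; 1 hr RT. ADP-Glo readout: ATP depletion 45 min, conversion/luciferase 30 min, luminescence.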

[15] = target: Dual specificity protein kinase CLK4 (Homo sapiens) (UniProt Q9HAZ1); experiment: qHTS Assay for Inhibitors of CDC-like Kinase 4 (ADP-FP Assay) (AID 1795); details: Transcreener ADP fluorescence polarization; series mostly up to 50 µM;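 also: recombinant human CLK4 phosphorylating RS repeat peptide at 1 µM ATP; % is scaled to controls: 0 for no effect and ±100 for the full control effect; nearly all actives have a fitted effect of over 60% in size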
Procedure, shortened: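 FP readout: Orange Transcreener ADP2 tracer (4 nM) plus ADP antibody, read after 30 min at room temperature. Kinase step: 6.25 nM Clk4, 100 uM RS peptide, 1 uM ATP, pH 7.5, 1 h.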

[16] = target: Ubiquitin carboxyl-terminal hydrolase 1 (Homo sapiens) (UniProt O94782); experiment: Inhibitors of USP1/UAF1: Pilot qHTS (AID 504865); details: purified USP1/UAF1, Ub-rhodamine cleavage fluorescence; series mostly up to 54.9 µM;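 also: rhodamine fluorescence freed from ubiquitin-rhodamine substrate followed over time; top concentration of the series differs between compounds; % is scaled to controls: 0 for no effect and ±100 for the full control effect; nearly all actives have a fitted effect of over 35% in size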
Chain of Ubiquitin carboxyl-terminal hydrolase 1 (Homo sapiens) (O94782 whole entry, looked up): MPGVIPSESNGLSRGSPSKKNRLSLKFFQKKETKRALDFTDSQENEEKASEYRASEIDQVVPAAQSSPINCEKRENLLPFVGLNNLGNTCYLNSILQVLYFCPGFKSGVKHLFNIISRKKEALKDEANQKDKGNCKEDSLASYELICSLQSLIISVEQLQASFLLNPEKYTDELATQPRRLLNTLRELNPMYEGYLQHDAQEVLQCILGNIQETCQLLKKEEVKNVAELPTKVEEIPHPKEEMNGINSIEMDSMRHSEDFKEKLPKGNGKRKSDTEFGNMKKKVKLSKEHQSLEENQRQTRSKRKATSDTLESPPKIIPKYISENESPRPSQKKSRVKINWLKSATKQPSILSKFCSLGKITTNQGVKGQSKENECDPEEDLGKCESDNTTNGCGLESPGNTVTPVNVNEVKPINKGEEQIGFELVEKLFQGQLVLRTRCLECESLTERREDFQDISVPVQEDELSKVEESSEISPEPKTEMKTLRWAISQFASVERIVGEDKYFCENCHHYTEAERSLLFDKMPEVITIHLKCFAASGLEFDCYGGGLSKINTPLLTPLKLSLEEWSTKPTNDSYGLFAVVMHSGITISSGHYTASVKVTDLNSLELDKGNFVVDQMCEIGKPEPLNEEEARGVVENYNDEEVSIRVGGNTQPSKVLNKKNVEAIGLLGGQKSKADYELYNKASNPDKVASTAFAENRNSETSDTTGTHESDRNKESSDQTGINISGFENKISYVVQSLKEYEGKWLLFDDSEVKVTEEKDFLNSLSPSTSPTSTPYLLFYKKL
Procedure, shortened: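 1nM USP1/UAF1 + cpd, 15 min RT; start w/ Ub-Rho 150nM final; kinetic FL 480/540 nm, 6 reads q60 s. Buffer 50mM HEPES pH 7.8, 0.5mM EDTA, 1mM TCEP, 0.01% Tween-20, 0.1 mg/ml BSA.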

[17] = Primary qHTS for small molecule stabilizers of the endoplasmic reticulum resident proteome: Secreted ER Calcium Modulated Protein (SERCaMP) assay (AID 1508630); details: SH-SY5Y GLuc-SERCaMP (Gaussia luciferase released on ER calcium loss) secretion, thapsigargin, luminescence; series mostly up to 38.4 µM; also: % is scaled to controls: 0 for no effect and ±100 for the full control effect
Procedure, shortened: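 The SH-SY5Y reporter protocol was run at 3 concentrations up to 38.3 uM (primary) or 11 concentrations (follow-up): 16 h compound, 100 nM thapsigargin for 4 h, then extracellular luciferase luminescence.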

N#Cc1cccc(-c2cncnc2NCc2ccccc2)c1
active: Potency [3] 5.01 µM | Potency [10] 1.26 µM | Potency [12] 7.94 µM
inactive: Potency [1] > 11.4 µM | activity change, negative = inhibition [2] 1.22% | activity change, negative = inhibition [4] 2.64% | activity, negative = inhibition [5] -1.62% | Potency [6] > 46 µM | Potency [7] > 46 µM | Potency [8] | Potency [9] | Potency [11] | Potency [13] | Potency [14] | Potency [15] | Potency [16] | outcome [17]

Cc1noc(C)c1-c1nccc(N(C)Cc2ccco2)n1
active: Potency [3] 2 µM
inactive: Potency [1] > 11.4 µM | activity change, negative = inhibition [2] 6.47% | activity change, negative = inhibition [4] -3.01% | activity, negative = inhibition [5] 3.88% | Potency [6] > 46 µM | Potency [7] > 46 µM | Potency [8] | Potency [9] | Potency [11] | Potency [13] | Potency [14] | Potency [15] | Potency [16] | outcome [17]

Cc1ccccc1-c1cncnc1Nc1ccccc1
active: Potency [3] 15.8 µM | Potency [10] 0.631 µM | Potency [12] 3.16 µM
inactive: Potency [1] > 11.4 µM | activity change, negative = inhibition [2] -10.9% | activity change, negative = inhibition [4] -1.77% | activity, negative = inhibition [5] 16% | Potency [6] > 46 µM | Potency [7] > 46 µM | Potency [8] | Potency [11] | Potency [13] | Potency [14] | Potency [15] | Potency [16] | outcome [17]

Cc1cnc(CNc2ncncc2-c2ccccc2Cl)cn1
inactive: Potency [1] > 11.4 µM | activity change, negative = inhibition [2] -2.38% | activity change, negative = inhibition [4] 13.7% | activity, negative = inhibition [5] -0.675% | Potency [6] > 46 µM | Potency [7] > 46 µM | Potency [8] | Potency [9] | Potency [11] | Potency [13] | Potency [14] | Potency [15] | Potency [16] | outcome [17]
active: Potency [3] 15.8 µM

Cn1c(=O)c(-c2ccccc2)nc2cnc(OCc3ccccc3)nc21
inactive: Potency [1] > 11.4 µM | activity change, negative = inhibition [2] -1.1% | activity change, negative = inhibition [4] 4.72% | activity, negative = inhibition [5] -3.56% | Potency [6] > 9.22 µM | Potency [7] > 46 µM | Potency [8] | Potency [9] | Potency [11] | Potency [13] | Potency [14] | Potency [15] | Potency [16] | outcome [17]
active: Potency [3] 1.58 µM

FC(F)(F)c1ccccc1-c1cncnc1NCc1cccnc1
inactive: Potency [1] > 11.4 µM | activity change, negative = inhibition [2] -13.4% | activity change, negative = inhibition [4] -6.58% | activity, negative = inhibition [5] -1.05% | Potency [6] > 46 µM | Potency [7] > 46 µM | Potency [8] | Potency [9] | Potency [11] | Potency [13] | Potency [14] | Potency [15] | Potency [16] | outcome [17]
active: Potency [3] 20 µM | Potency [10] 0.631 µM | Potency [12] 2.51 µM
